Source: PubChem BioAssay
In the library only some 7.7% were active in any assay of this set; here they are far more common.
RE007 growth inh: qHTS Assay for Inhibitors of the HIV-1 protein Vpr. S. pombe RE007 Vpr strain, BacTiter-Glo ATP luminescence, 24 h. Potency, µM (series often up to 92.2 µM), for inactives: top-dose activity change, negative = less growth, hits mostly inhibitors. hit rate 0.21% among 360,000. AID 651644, 2012; active = well fitted falling curve with a large enough effect; inconclusive = small, poorly fitted or top-dose-only effect; inactive = no such curve, though single readings can be large or run the other way; also: potency is read from the fitted curve at half-maximal effect; nearly all actives have a fitted effect of over 50% in size
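Fission yeast RE007 carrying one integrated HIV-1 vpr copy, seeded at OD 0.01 in PMG+AL medium with 23 nL pinned compound. Grown 24 h at 30 degrees; viability read by BacTiter-Glo luminescence after 5 min.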
TbPYK inhibitor: qHTS of Trypanosoma Brucei Inhibitors | TbPYK enzyme, Kinase-Glo Plus ATP luminescence, 45 min | Potency, µM (doses to about 76.8 µM), for inactives: at the highest dose activity, negative = inhibition, hits mostly inhibitors | hit rate 0.12% among 410,000 | AID 624173, 2012; also: potency is read from the fitted curve at half-maximal effect; nearly all actives have a fitted effect of over 50% in size
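T. brucei PYK with substrate was exposed to pin-transferred compounds across a concentration series, then started with 130 uM ADP (final). After 45 min at room temperature, Kinase-Glo Plus luminescence was read, normalized and curve-fitted.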
HCMV inh: qHTS Assay for inhibitors of the human cytomegalovirus (HCMV). AID 1259415, 2018. HFF cells, HCMV-luciferase reporter, 72 h; active compounds read low. hit rate 4.5% among 410,000. activity change, negative = inhibition, % at 57.5 µM; in the data active = activity change below about -60%; inconclusive = no clear call, values can overlap the other calls; inactive = above about -39%
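HFF cells seeded 16 h at 37C, treated with compounds, infected with luciferase-reporter HCMV at MOI 1 PFU/cell; luciferase read at 72 h post infection, normalized to buffer-only and Salinomycin controls.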
Giardia FBPA inh: qHTS Assay for Inhibitors of Fructose-1,6-bisphosphate Aldolase from Giardia Lamblia. purified Giardia FBPA. Potency, µM (series often up to 59.6 µM), inactives show top-dose activity, negative = inhibition, usual class: inhibitors. AID 2451, 2010. hit rate 0.71% among 290,000; also: potency is read from the fitted curve at half-maximal effect; nearly all actives have a fitted effect of over 55% in size
Target sequence (A8B2U2 whole entry, looked up): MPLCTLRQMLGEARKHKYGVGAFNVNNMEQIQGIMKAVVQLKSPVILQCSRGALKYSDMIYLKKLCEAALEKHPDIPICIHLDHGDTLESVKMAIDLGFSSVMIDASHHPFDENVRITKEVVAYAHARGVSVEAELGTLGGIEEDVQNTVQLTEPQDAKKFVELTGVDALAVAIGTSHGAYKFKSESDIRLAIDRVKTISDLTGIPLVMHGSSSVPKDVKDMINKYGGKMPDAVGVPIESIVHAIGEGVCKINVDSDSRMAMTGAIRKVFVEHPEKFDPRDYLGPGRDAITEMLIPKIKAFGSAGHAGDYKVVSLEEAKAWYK
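40 nM FBPA preincubated 10 min at RT with compound (up to 57.5 uM final), then substrate plus GAPDH/TPI/NAD/arsenate coupling and diaphorase/resazurin added. Fluorescence read after 20 min at RT, 525/598 nm.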
FMDV inh: High Throughput Screening for Foot and Mouth Disease Virus Antivirals. FMDV antiviral cell-based qHTS. Potency, µM (highest dose often 57.9 µM), without a hit: at the highest dose activity change, negative = inhibition, actives largely listed as inhibitors. hit rate 1.2% among 410,000; calls by dose curve; tested in HEK293T cells; also: read-out not given here; potency is read from the fitted curve at half-maximal effect; nearly all actives have a fitted effect of over 45% in size
Sm TGR inh: qHTS Assay for the Inhibitors of Schistosoma Mansoni Peroxiredoxins; purified TGR, DTNB reduction, TNB absorbance 405 nm; hit rate 3% among 360,000; Potency, µM (highest dose often 114 µM), without a hit: at the highest dose activity change, negative = inhibition, actives largely listed as inhibitors; also: potency is read from the fitted curve at half-maximal effect; nearly all actives have a fitted effect of over 60% in size
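Kinetic colorimetric format: TGR-catalysed, NADPH-driven DTNB reduction monitored via TNB absorbance. Enzyme dispensed at 20 nM; compound exposure 15 min at room temperature before reaction start.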
* hit, by the source's call; ? = inconclusive; . = no result shown; ! = not confirmed by another sample; [ ] = remark or other dose. Unless noted, calls follow the shape of the dose curve; as a rule, active = well fitted curve in the direction sought with a large enough effect; inconclusive = small, poorly fitted or top-dose-only effect, or another doubt; inactive = no such curve, though single readings can be large; an effect the other way counts as inactive or inconclusive. % is scaled to controls: 0 for no effect and ±100 for the full control effect.

SMILES | RE007 growth inh | TbPYK inhibitor | HCMV inh | Giardia FBPA inh | FMDV inh | Sm TGR inh
CC(C)NC(=O)C1CCN(C(=O)c2cc3sccc3n2Cc2ccc(F)cc2)CC1 | -4% | 2% | . | -8% | . | 11%
COc1ccc(CNC(=O)CN2C(=O)CSc3ccc(S(=O)(=O)N4CCCC4)cc32)cc1 | . | 1% | -3 | . | 2% | 9%
COC(=O)[C@@H]1CCCN1Cc1ccc2c(c1)CN(Cc1ccc(OC)c(C)c1)CCO2 | . | . | . | . | 2% | .
Cc1cc(N2CCCCC2)nc2ccc(NC(=O)c3ccc(Br)o3)cc12 | -18% | 6% | -9 | -12% | 40µM* | -26%
Cn1c(-c2ccsc2)cc2c(Nc3ccc(Oc4ccccc4)cc3)nccc21 | . | . | -89* | . | . | .
CC(C)(O)/C=C/C(=O)C(C)(O)C1C(O)CC2(C)C3CC=C4C(C=C(O)C(=O)C4(C)C)C3(C)C(=O)CC12C (stereo unspecified) | -3% | -20% | -97* | . | -5% | .
Cc1cccc(-n2ncc3c2CCCC3NC(=O)C2(C(N)=O)CC2)c1C (stereo unspecified) | 18% | 2% | -40 | . | ? | 8%
O=C(C1CCN(S(=O)(=O)c2cccc3cccnc23)CC1)N1CCN(c2ccc(Cl)cc2)CC1 | -1% | -12% | -79* | 1% | -30% | -10%
Nc1nnc(N)c2ccccc12 | 46% | -13% | 40 | 1% | -19% | -2%
CCOC(=O)C1CCCN(C(=O)c2cccc(S(=O)(=O)N(C)c3c(C)n(C)n(-c4ccccc4)c3=O)c2)C1 (stereo unspecified) | -4% | -12% | -99* | . | -8% | -15%
COc1ccccc1CNc1ccc2c(c1)OC[C@H](CC(C)C)NS2(=O)=O | . | . | -28 | . | . | .
CN(C)S(=O)(=O)c1ccc(Cl)c(NC(=O)COC(=O)/C=C/c2ccco2)c1 | 15% | -9% | 74 | 3% | -8% | 35µM*
Cc1c(C)c2cc(Cl)c(O)c(CN3CCCCC3)c2oc1=O | -5% | 5% | . | 2% | 12% | -11%
COc1cccc(CC(=O)n2nc(N)c3cc4ccc(OC)cc4nc32)c1 | 0% | 0% | 55 | -1% | -24% | -23%
Cc1c([N+](=O)[O-])cc(C(=O)N2CCOCC2)cc1[N+](=O)[O-] | -14% | -4% | 0 | 1% | -15% | -14%
COc1ccc(-c2csc(NC(=O)c3ccccc3S(C)(=O)=O)n2)cc1 | 2% | -2% | ? | -1% | 25µM* | -5%
Cc1cccc(/C=C/C(=O)c2cc(Br)ccc(=O)c2O)c1 | ? | -29% | -104* | ? | ? | 2%
CCOC(=O)c1nc2cc3n(c(CC(C)C)c-2c1C)CC(C)=C3C | 4% | 5% | -36 | -17% | -27% | 56µM*
Cc1cc(NC(=O)c2cccs2)n(-c2nc3ccccc3[nH]2)n1 | 0% | -13% | ? | -25% | ? | .
O=C(/C=C/c1ccco1)N(Cc1ccc(F)cc1)C1CCS(=O)(=O)C1 (stereo unspecified) | 7% | -6% | 11 | 0% | -11% | 7.9µM*
Fc1ccccc1N1CCN(c2ncnc3c2nc2n3CCCCC2)CC1 | . | -8% | 7 | . | ? | 0%
CC[C@@H](C(=O)[C@@H](C)[C@@H](O)[C@H](C)CCc1ccc(C)c(O)c1C(=O)O)[C@H]1O[C@](CC)([C@H]2CC[C@](O)(CC)[C@H](C)O2)C[C@@H]1C | 3% | 1% | -99* | 21% | 28µM* | 5%
COC(=O)Cc1[nH]n(-c2ccccc2)c(=O)c1C(C)=Nc1ccccc1 | -3% | 6% | ? | -18% | 57% | 1%
COc1ccccc1C(=O)Nc1nc2ccccc2s1 | ? | ? | -99* | 7% | 1.8µM* | -12%
O=C(N/N=C/c1ccccc1)c1cccc2ccccc12 | 10% | -8% | -20 | . | 38% | .
SMILES | RE007 growth inh | TbPYK inhibitor | HCMV inh | Giardia FBPA inh | FMDV inh | Sm TGR inh
Nc1ncncc1-c1ccc2ccccc2c1 | 3% | 0% | -75* | -2% | -18% | 17%
OC(c1ccccc1)(c1ccccc1)C1CCN(CCCOc2ccc(F)cc2)CC1 | -16% | -1% | -10 | . | -20% | .
COc1ccc2c(C(=O)CN(C)C3CCCCC3)c[nH]c2c1 | -2% | -18% | 33 | -4% | -12% | 35µM*
OCc1cc(C(O)CNCCCCCCOCCCCc2ccccc2)ccc1O (stereo unspecified) | 7%[18.4 µM] | 5% | -60* | 10% | -18% | -18%
O=C(N/N=C/c1cc([N+](=O)[O-])ccc1O)c1cc(-c2ccccc2)nc2ccccc12 | 6% | -2% | -100* | ? | -28% | -13%
CN(C)c1cc(Cl)c2nonc2c1N | -12% | 1% | -35 | -19% | -20% | 50µM*
COc1ccc(N(C(=O)c2snc(C(N)=O)c2N)C(C(=O)NC2CCCCC2)c2ccc(C)o2)cc1 (stereo unspecified) | 3% | -3% | -70* | -3% | -15% | -15%
CC(=O)NC(Cc1ccccc1)C(=O)NC(Cc1ccccc1)C(=O)O (stereo unspecified) | -2% | -7% | -32 | -7% | 1% | ?
COc1cc(/C=C2\C(=O)ON=C2c2ccccc2)cc(Cl)c1O | -16% | -4% | 20 | -22% | 7.1µM* | 7.1µM*
COC(=O)[C@H](COC(C)(C)C)NC(=O)O[C@@H]1C(=O)c2cc(Br)ccc2O[C@H]1c1ccc2c(c1)OCO2 | . | . | . | -4% | . | .
Cc1cnc(SCc2ccccn2)nc1C1CCCN(C(=O)c2cc3ccccc3oc2=O)C1 (stereo unspecified) | . | . | . | . | -28% | .
COc1ccc(N2CCN(C(CNC(=O)C(=O)NCc3ccc(C)cc3)c3cccnc3)CC2)cc1 (stereo unspecified) | . | -2% | -27 | . | ? | -1%
CCOc1ccc2nc(NC(=O)c3ccc(S(=O)(=O)N4CCOCC4)cc3)sc2c1 | -3% | 2% | -32 | 5% | 28µM* | -8%
COC(=O)c1ccc(NC(=O)CC2Nc3cc(C)c(C)cc3NC2=O)cc1 (stereo unspecified) | . | 5% | -99* | . | ? | 1%
COc1ccc(S(=O)(=O)Cc2ccc(C(=O)N3CCC(C(N)=O)CC3)o2)cc1 | -3% | -2% | -7 | 2% | -22% | -19%
O=C(Nc1ccc(Cl)cc1)Nc1nnc(SCc2ccccc2)s1 | -9% | -1% | -35 | 3% | 0% | -6%
Cc1c(O)c(CN2CCCC2)cc2c1oc(=O)c1ccccc12 | -16% | 3% | -21 | -5% | 22% | 50µM*
